Results filed as inconclusive are left out. Activity calls are given as the source filed them. Calls follow the shape of the dose curve; as a rule, active = well fitted inhibition curve with a large enough effect; inconclusive = small, poorly fitted or top-dose-only effect; inactive = no such curve, though single readings can be large or run the other way.
Potency is read from the fitted curve at half-maximal effect.

This test is described as follows: BET inhibitor-based combinations targeting novel dependencies in MECOM-rearranged (r) AML: OCI-AML3 cell line (AID 2202232). Also: nearly all actives have a fitted effect of over 35% in size. The conditions noted are these: CellTiter-Glo luminescence, 48 h; Potency: OCI-AML3 viability; series mostly up to 46 µM. The method in brief:
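A 48 hr incubation preceded viability reading by CellTiter-Glo, with 15 min room-temperature development. Dose series had 11 points; normalization used DMSO and empty wells; AUC was computed and mean-centered per line as Z-AUC.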
Take `Cn1cc(-c2ccc(-c3cncc(Cl)c3N3CCC4(CCNC4=O)CC3)cc2)cn1`: the Potency is 16.6 µM (active).

For `C=CCN(/C=C1\C(=O)O[C@@H](COC)[C@]2(C)C1=C(O)C(=O)C1=C2[C@@H](OC(C)=O)C[C@]2(C)C(=O)CC[C@H]12)CC=C`, the Potency result was “inactive”.

As for `NS(=O)(=O)Oc1ccc2c3c(c(=O)oc2c1)CCCCC3`, the Potency entry is “inactive”.

Consider `[O-][n+]1cccc(-c2nc3c(Cl)cccc3cc2[C@@H](Nc2ncnc3cccnc23)C(F)(F)F)c1`, for which the Potency was 5.25 µM (active).

Regarding `CO[C@H]1/C=C/O[C@@]2(C)Oc3c(C)c(O)c4c(O)c(c5c(nc6cc(C)ccn65)c4c3C2=O)NC(=O)/C(C)=C\C=C\[C@H](C)[C@H](O)[C@@H](C)[C@@H](O)[C@@H](C)[C@H](OC(C)=O)[C@@H]1C`, the Potency result is “inactive”.

For `COc1cccc(-c2c(C)n(Cc3c(F)cccc3C(F)(F)F)c(=O)n(C[C@H](NCCCC(=O)O)c3ccccc3)c2=O)c1F`, the Potency is 7.42 µM (active).

In the case of `N#Cc1ccc(-c2c(-c3ncn[nH]3)sc(N3CCOCC3)c2C#N)c(F)c1`, the Potency is 5.9 µM (active).

On to `CCN(CC)C(=S)SSC(=S)N(CC)CC`, for which the Potency was 0.332 µM (active).

As to `CCOC(=O)N[C@@H]1CC[C@@H]2[C@@H](C1)C[C@H]1C(=O)O[C@H](C)[C@H]1[C@H]2/C=C/c1ccc(-c2cccc(F)c2)cn1`, the Potency is 14.8 µM (active).

For the molecule `CCC(=O)N1CCOc2c(cc(-c3cc(OC)cc(OC)c3)cc2C(=O)N[C@H]2CCCN(C)C2)C1`, the Potency was 16.6 µM (active).

For the molecule `COc1cc(N2CCN(C)CC2)ccc1Nc1ncc2c(n1)N(C)c1ccccc1C(=O)N2`, the Potency is 18.6 µM (active).

On to `CCC[C@H](Nc1nc(-c2ccc(NC(=O)NCC)c(OC)c2)ncc1C)c1cccnc1`, for which the Potency was 0.105 µM (active).

`Nc1nc(-c2nn(Cc3ccccc3F)c3ncccc23)ncc1C1CC1`: the Potency was 5.9 µM (active).

On to `Cc1ccc(NS(=O)(=O)c2cccc(C#N)c2)c2[nH]cc(C#N)c12`, for which the Potency was 1.18 µM (active).

As for `COC(=O)Nc1nc2ccc(S(=O)c3ccccc3)cc2[nH]1` (configuration not stated), the Potency is 26.3 µM (active).

As to `CC(C)NC(=O)C1CCC(n2c(NC(=O)c3ccc(F)cc3)nc3ccc(CN4CCC(C(C)(C)O)CC4)cc32)CC1` (configuration not stated), the Potency is 3.62 µM (active).

As to `OC1CCC(Oc2cccc3cnc(Nc4ccc5nc[nH]c5c4)nc23)CC1` (configuration not stated), the Potency is 1.48 µM (active).

For the molecule `CC(C)n1cc(-c2ccc3c(c2)N(C)CC3)c2c(NS(=O)(=O)c3ccn(C)n3)ccnc21`, the Potency result was “inactive”.

As for `Cc1ccc(-n2nc(C(C)(C)C)cc2NC(=O)NCc2cc(F)ccc2Oc2ccc3c(cnn3CCO)c2)cc1`, the Potency is 14.8 µM (active).

In the case of `CN(C)CCOc1ccc(-c2nc(-c3ccc4c(c3)CC/C4=N\O)c(-c3ccncc3)[nH]2)cc1`, the Potency was 5.9 µM (active).

With `Cc1c(NC(=O)c2cc(C(N)=O)nc3cc(F)ccc23)c(C(F)(F)F)nn1Cc1ccc(C(C)(C)C)cc1`, the Potency was 23.5 µM (active).

Regarding `COc1cc(OC)cc(N2CCN(C(=O)Nc3nc4cc(F)ccc4nc3OC)CC2)c1`, the Potency was 1.05 µM (active).

As for `CC(C)Oc1ccc(C(=O)N[C@H](CNC(=O)CN(C)C)Cc2ccc(-c3cn4cccc([C@H](C)O)c4n3)cc2)cc1Cl`, the Potency was 0.263 µM (active).

`O=C(NC[C@H](O)CO)c1ccncc1Nc1ccc(I)cc1F`: the Potency was 0.0332 µM (active).

Regarding `N#C/C(=C(/N)Sc1ccc(N)cc1)c1ccccc1C(F)(F)F`, the Potency was 7.42 µM (active).

As to `COc1cc(C(C)C)c2c(c1)S(=O)(=O)N(COc1cc(=O)n3cccc(OCCN4CCCCC4)c3n1)C2=O`, the Potency is 23.5 µM (active).

With `CCN(C(=O)c1c(O)c2c(Cl)cccc2n(C)c1=O)c1ccccc1`, the Potency was 13.2 µM (active).
